In PubChem BioAssay one finds composite z-score and z-score data, which are given here for 21 molecules.

In test [1] the test system is PRMT1 (protein arginine N-methyltransferase 1). In words: PRMT1 binders on small-molecule microarrays, primary screen, biochemical, small-molecule microarray, 635 nm fluorescence (AID 1088).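 Note: binding of Prmt1 protein to compounds spotted on small-molecule microarray slides.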 As to conditions: small-molecule microarray binding, higher = more signal.
Test [2] in a line: yeast growth modulation, basal conditions, primary screen, YJM789 clinical isolate, OD600, 24 h (AID 1089).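 Note: growth of clinical yeast isolate S. cerevisiae YJM 789 seeded 1000 cells per well; test concentration not given here.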 As to conditions: S. cerevisiae YJM789 growth, higher = more signal, called active from +8 up or from −8 down.
Test [3] is described as follows: fission yeast growth modulation, primary screen, strain 972, OD600, 24 h, no modulator (AID 1090).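 Note: basal condition with compound alone and no growth modifier present; test concentration not given here.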 As to conditions: S. pombe 972 growth, higher = more signal, called active from +8 up or from −8 down.
Test [4] can be described thus: S. cerevisiae growth modulation with rapamycin, primary screen, strain BY4716, OD600, 96 h (AID 1091). Note: test concentration not given here. As to conditions: higher = more signal, called active from +8 up or from −8 down.
Test [5] has as its target Torsin-1A-interacting protein 2 (Homo sapiens) (UniProt Q8NFQ8). In words: LULL1 binders on small-molecule microarray, primary screen, cell lysate, human LULL1 lysate, 635/667 nm fluorescence (AID 1092).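 Note: probe is lysate of COS7 cells overexpressing human LULL1; score merges per-feature 667 nm fluorescence with signal-to-noise.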 As to conditions: hLULL1 lysate binding, 635 nm fluorescence, higher = more signal.
The nature of test [6]: E. coli growth modulation, two-sided OD650, primary screen, E. coli filamentation project, strain DRC41, 24 h (AID 1093).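 Note: MC1000 strain lacking acrAB efflux and sulA so SOS filamentation is blocked; test concentration not given here.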 As to conditions: OD650, 24 h, higher = more signal, called active from +8 up or from −8 down.
Test [7] can be described thus: small-molecule microarray binders of probe aLefty2, primary screen, biochemical, biotinylated probe, 635/667 nm fluorescence (AID 1094).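 Note: score merges spot fluorescence near 667 nm with spot signal-to-noise ratio.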 As to conditions: higher = more signal.
The test system of test [8] is Noggin (protein binding on small-molecule microarray). In words: Noggin binders on small-molecule microarray, primary screen, biochemical, 635/667 nm fluorescence (AID 1095).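 Note: score merges 667 nm feature fluorescence with signal to noise over triplicate slides.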 Particulars: 635 nm fluorescence, higher = more signal.
Test [9] addresses Neurogenic locus notch homolog protein 3 (Homo sapiens) (UniProt Q9UM47). In words: NOTCH3 binders on small-molecule microarray, primary screen, biochemical, 635/667 nm fluorescence (AID 1096). Particulars: NOTCH3 binding, 635 nm fluorescence, higher = more signal.
The nature of test [10]: small-molecule microarray binders of probe aEGFR, primary screen, biochemical, biotinylated probe, 635/667 nm fluorescence (AID 1097).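 Note: probe is a biotinylated anti-EGFR antibody binding compounds printed on slides; score combines fluorescence near 667 nm and signal to noise of each spot.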 As to conditions: higher = more signal.

Activity calls are given as the source filed them.

Chain of Neurogenic locus notch homolog protein 3 (Homo sapiens) (Q9UM47 whole entry, looked up): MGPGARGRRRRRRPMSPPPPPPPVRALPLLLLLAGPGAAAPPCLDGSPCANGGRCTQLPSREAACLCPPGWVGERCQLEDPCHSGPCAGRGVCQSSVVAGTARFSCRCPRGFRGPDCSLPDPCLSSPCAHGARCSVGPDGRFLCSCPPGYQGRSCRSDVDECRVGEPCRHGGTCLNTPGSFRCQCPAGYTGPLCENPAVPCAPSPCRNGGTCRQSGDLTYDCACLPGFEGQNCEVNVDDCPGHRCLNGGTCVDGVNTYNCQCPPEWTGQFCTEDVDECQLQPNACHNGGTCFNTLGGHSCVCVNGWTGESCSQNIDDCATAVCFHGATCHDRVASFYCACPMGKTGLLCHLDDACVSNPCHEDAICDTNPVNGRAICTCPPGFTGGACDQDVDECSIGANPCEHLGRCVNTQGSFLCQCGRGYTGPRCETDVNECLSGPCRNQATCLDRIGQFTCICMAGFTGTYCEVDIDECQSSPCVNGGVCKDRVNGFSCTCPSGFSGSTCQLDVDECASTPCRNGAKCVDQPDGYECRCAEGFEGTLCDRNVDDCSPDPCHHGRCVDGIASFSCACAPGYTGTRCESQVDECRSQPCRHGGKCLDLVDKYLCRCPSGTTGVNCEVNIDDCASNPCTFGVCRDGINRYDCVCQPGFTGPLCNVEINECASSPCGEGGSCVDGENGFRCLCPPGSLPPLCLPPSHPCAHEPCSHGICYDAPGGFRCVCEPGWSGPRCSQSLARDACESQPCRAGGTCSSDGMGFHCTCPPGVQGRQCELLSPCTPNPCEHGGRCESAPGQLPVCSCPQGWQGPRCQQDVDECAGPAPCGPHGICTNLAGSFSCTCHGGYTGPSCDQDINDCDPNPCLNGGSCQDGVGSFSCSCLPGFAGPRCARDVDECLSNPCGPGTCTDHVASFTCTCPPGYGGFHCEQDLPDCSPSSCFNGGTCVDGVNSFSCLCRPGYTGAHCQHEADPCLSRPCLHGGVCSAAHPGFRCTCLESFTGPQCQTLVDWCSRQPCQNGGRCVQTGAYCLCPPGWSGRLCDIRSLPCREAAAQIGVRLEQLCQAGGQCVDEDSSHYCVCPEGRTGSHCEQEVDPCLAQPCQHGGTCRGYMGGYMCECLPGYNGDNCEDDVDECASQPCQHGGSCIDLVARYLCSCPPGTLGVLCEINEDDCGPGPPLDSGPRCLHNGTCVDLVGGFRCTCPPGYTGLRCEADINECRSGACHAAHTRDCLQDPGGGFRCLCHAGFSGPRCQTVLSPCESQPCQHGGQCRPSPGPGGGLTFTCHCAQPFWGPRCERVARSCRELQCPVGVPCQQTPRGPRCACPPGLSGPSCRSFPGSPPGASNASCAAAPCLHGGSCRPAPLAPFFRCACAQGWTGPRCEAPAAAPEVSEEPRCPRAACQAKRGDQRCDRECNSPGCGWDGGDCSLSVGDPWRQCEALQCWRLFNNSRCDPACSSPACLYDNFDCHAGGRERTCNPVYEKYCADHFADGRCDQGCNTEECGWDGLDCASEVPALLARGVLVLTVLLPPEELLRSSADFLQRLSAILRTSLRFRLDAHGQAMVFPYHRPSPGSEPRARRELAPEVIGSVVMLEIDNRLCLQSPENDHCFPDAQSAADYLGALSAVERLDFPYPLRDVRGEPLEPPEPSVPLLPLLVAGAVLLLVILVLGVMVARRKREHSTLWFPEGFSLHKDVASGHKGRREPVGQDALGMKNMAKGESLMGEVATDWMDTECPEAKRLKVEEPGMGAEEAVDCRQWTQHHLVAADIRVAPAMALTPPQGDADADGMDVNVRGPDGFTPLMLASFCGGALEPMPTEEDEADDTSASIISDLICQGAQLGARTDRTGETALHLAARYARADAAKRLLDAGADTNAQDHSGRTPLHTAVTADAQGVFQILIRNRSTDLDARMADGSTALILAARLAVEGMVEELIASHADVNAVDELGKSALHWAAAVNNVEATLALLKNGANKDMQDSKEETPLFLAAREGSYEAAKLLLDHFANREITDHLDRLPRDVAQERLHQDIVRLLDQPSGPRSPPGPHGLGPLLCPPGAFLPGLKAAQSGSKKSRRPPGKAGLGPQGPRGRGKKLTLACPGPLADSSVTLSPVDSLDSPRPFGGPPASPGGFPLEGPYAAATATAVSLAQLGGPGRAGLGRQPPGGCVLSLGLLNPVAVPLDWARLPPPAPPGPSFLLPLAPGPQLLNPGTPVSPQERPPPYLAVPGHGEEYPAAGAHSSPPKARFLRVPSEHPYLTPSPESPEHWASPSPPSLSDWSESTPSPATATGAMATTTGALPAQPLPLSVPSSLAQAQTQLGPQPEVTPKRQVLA
Chain of Torsin-1A-interacting protein 2 (Homo sapiens) (Q8NFQ8 whole entry, looked up): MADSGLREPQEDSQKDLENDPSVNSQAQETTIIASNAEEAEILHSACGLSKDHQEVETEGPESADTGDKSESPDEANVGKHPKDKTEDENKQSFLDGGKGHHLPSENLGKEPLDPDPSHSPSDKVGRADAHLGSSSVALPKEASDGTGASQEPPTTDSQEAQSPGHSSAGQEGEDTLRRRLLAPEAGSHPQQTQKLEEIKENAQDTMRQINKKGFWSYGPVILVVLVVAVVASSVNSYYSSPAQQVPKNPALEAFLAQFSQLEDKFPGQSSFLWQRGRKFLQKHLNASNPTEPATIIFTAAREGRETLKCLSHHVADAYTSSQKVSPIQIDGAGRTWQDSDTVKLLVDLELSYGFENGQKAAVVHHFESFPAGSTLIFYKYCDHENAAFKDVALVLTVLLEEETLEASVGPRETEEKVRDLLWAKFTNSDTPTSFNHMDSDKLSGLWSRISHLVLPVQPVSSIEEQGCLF

In the case of `C=CC1c2cc(O)c(OC)cc2CCN1Cc1ccc([N+](=O)[O-])o1` (stereo not given), the composite z-score in test [1] is -0.047; in test [5], 2.77; in [7], 0.0761; in test [8], -0.273; in test [9], 0.606; in test [10], 0.0779. Moreover, the z-score is 0.994 (inactive) in test [2], -0.61 (inactive) in [3], 0.757 (inactive) in test [4] and 0.694 (inactive) in [6].

Regarding `NCCCCCNC(=O)[C@@H]1C[C@@H]2C(=O)N3CCC[C@H]3C(=O)N2[C@@H]1c1ccc(O)cc1`, the composite z-score in test [1] turned out to be 0.61; in [5] it was 1.97; in [7], 0.512; in test [8], 0.408; in test [9], 0.391; in test [10], 0.171. Further, the z-score was 0.758 (inactive) in test [2], -0.986 (inactive) in [3], 1.3 (inactive) in test [4] and 1.05 (inactive) in [6].

For `CN(C)CCCCNC(=O)[C@H]1C[C@H]2C(=O)N[C@@H](CCCC[N+](C)(C)C)C(=O)N2[C@H]1c1ccc(O)cc1`, the composite z-score was 0.366 in test [1]; -0.2 in test [5]; -0.0011 in [7]; -0.0923 in test [8]; -0.529 in test [9]; -0.194 in test [10]. In addition, the z-score in test [2] is -0.838 (inactive); in test [3] it was 0.0639 (inactive); in test [4], -0.682 (inactive); in [6], 0.744 (inactive).

`O=C1[C@@]23C=C(Br)[C@H](C[C@@H]2COC3)[C@@]12CO2`: the composite z-score in [1] was -0.186; in test [5], -0.498; in [7], -0.124; in test [8], 0.648; in test [9], 0.574; in test [10] it was -0.184. The z-score in [2] was 0.108 (inactive); in test [3], -1.34 (inactive); in [4] it was 0.0993 (inactive); in test [6] it was -1.39 (inactive).

Turning to `CCCCNC(=O)c1ccc(C#C[Si](C(C)C)(C(C)C)C(C)C)c(OC(C)=O)c1`, the composite z-score in [1] is 0.613; in test [5], 0.765; in test [7], -0.0916; in test [8] it was 0.926; in [9], 1.05; in test [10] it was -0.0208. Further, the z-score in test [2] was -0.272 (inactive); in [3], -1.61 (inactive); in test [4], 0.645 (inactive); in test [6] it was -0.423 (inactive).

For `NC(=O)[C@H]1[C@@H]2C(=O)O[C@@H](c3ccccc3)[C@@H](c3ccccc3)N2[C@@H](c2ccc(O)cc2)[C@]12C(=O)Nc1ccccc12`, the composite z-score in test [1] was -0.472; in test [5], 2.99; in test [7], -0.139; in test [8] it was -1.18; in test [9], -1.03; in test [10] it was -0.356. In addition, the z-score in [2] is 0.446 (inactive); in [3], -0.732 (inactive); in test [4] it was 0.659 (inactive); in [6] it was 0.13 (inactive).

As to `CC(C)CNC(=O)[C@@]1(c2ccc([N+](=O)[O-])cc2)CC(=O)N(C2CCCCC2)[C@@H]1c1ccc(CO)cc1`, the composite z-score is 0.566 in test [1]; 2.54 in test [5]; 0.136 in test [7]; -0.318 in test [8]; -0.0858 in test [9]; -0.0989 in test [10]. Further, the z-score is -0.563 (inactive) in [2], -0.514 (inactive) in [3], -0.548 (inactive) in test [4] and 0.861 (inactive) in [6].

`COc1cc(NN2C(C(O)c3ccc(I)cc3)C=CC3C(=O)N(c4ccccc4)C(=O)C32)cc(OC)c1OC` (stereo not given): the composite z-score in [1] was 1.56; in test [5], 3.56; in test [7] it was 0.25; in [8], 0.218; in test [9], 1.05; in [10], -0.0423. The z-score in test [2] is 0.93 (inactive); in test [3], -0.229 (inactive); in test [4], 0.0332 (inactive); in test [6], -0.699 (inactive).

Consider `CN1C(=O)C2C=CC(C(O)c3cc(C(F)(F)F)cc(C(F)(F)F)c3)N(Nc3ccccc3)C2C1=O` (stereo not given), for which the composite z-score in [1] was 0.237; in [5], 3.85; in [7] it was -0.194; in test [8] it was 0.325; in test [9] it was 0.377; in test [10] it was -0.155. For the same molecule, the z-score is -0.506 (inactive) in [2], -0.714 (inactive) in [3], -0.785 (inactive) in [4] and -0.565 (inactive) in test [6].

For `CC(CO)N1C(=O)[C@@H]2[C@H]3C(=O)OCC=C[C@H]3OC23C=CCN(c2ccc(Cl)cc2)C(=O)[C@@H]13` (stereo not given in full), the composite z-score was -0.421 in test [1]; -0.391 in [5]; 0 in test [7]; -2.26 in test [8]; -1.05 in [9]; -0.297 in test [10]. Further, the z-score in test [2] was -0.686 (inactive); in [3], -0.244 (inactive); in test [4], -0.404 (inactive); in [6] it was 0.612 (inactive).

Consider `[N-]=[N+]=Nc1ccccc1C[C@]1(C(=O)O)N=C(c2ccc(OCCCO)cc2)O[C@H]1c1ccccc1`, for which the composite z-score in [1] was 1.34; in test [5], 3.11; in [7], 0.0116; in test [8], -0.0597; in [9], 0.703; in [10] it was -0.0828. In addition, the z-score is 3.9 (inactive) in test [2], 0.888 (inactive) in [3], 0.712 (inactive) in test [4] and 0.464 (inactive) in test [6].

As to `CC1(C)C(=O)C(c2ccccc2)=C2CN3C(=O)N(CCc4ccccc4)C(=O)C3(Cc3ccc(F)cc3)C=C21` (stereo not given), the composite z-score in test [1] was -0.203; in test [5] it was 2.52; in test [7] it was 0.428; in test [8] it was -0.459; in test [9] it was 0.337; in test [10] it was 0.133. Moreover, the z-score was 0.54 (inactive) in test [2], 0.921 (inactive) in test [3], 6.84 (inactive) in [4] and -2 (inactive) in test [6].

Regarding `CC(C)C(=C=CC[C@@H](O)c1cccc(OCCO)c1)C[C@@H](O)c1ccccn1`, the composite z-score was 0.504 in [1]; 1.26 in test [5]; -0.283 in test [7]; 0.38 in test [8]; 0.603 in test [9]; -0.161 in [10]. Besides, the z-score in test [2] is -0.282 (inactive); in [3], -0.361 (inactive); in test [4] it was -0.419 (inactive); in test [6], 0.379 (inactive).

Regarding `COc1ccc([Si](C)(C)[C@H]2[C@H](CCO)O[C@@]3(C(=O)N(Cc4ccccc4)c4ccc(N5CCOC5=O)cc43)[C@@H]2C)cc1`, the composite z-score in test [1] is 1.13; in [5], 1.64; in test [7], -0.0769; in test [8], 0.517; in test [9], 1.12; in [10], -0.0152. Moreover, the z-score in test [2] is 0.948 (inactive); in [3], -0.0089 (inactive); in test [4], 16.7 (active); in [6] it was 0.147 (inactive).

With `[N-]=[N+]=NC[C@H](Cc1ccccc1)NC(=O)c1ccccc1`, the composite z-score was 0.376 in [1]; 0.214 in test [5]; -0.0666 in test [7]; 0.014 in test [8]; -0.371 in test [9]; -0.14 in test [10]. Besides, the z-score in [2] was -1.02 (inactive); in test [3], -2.38 (inactive); in test [4], -1.27 (inactive); in [6] it was 1.56 (inactive).

Turning to `[N-]=[N+]=NCc1ccccc1[C@@H]1OC(c2ccc(OCCCO)cc2)=N[C@]1(Cc1ccccc1)C(=O)NCCN1CCOCC1`, the composite z-score in test [1] is 1.53; in test [5], 2.92; in test [7], 0.242; in test [8], 0.512; in test [9] it was 1.09; in [10] it was 0.591. Besides, the z-score in test [2] is 0.469 (inactive); in test [3], 0.75 (inactive); in test [4], 0.83 (inactive); in test [6], 1.11 (inactive).

Consider `CC(C)C[C@@H]1NC(=O)CNC(=O)[C@@]23C(=O)N[C@@H](Cc4ccccc4)C2[C@H](C)[C@@]2(C)O[C@H]2C3/C=C/C/C=C\CNC1=O` (stereo not given in full), for which the composite z-score in test [1] is 1.31; in test [5], 2.72; in test [7] it was -0.159; in test [8], 0.363; in test [9], 1.01; in test [10], -0.0828. Also, the z-score is -0.536 (inactive) in test [2], -0.26 (inactive) in [3], -0.0716 (inactive) in test [4] and -0.461 (inactive) in test [6].

Turning to `COC(=O)[C@@]1(Cc2ccc(OC)cc2)[C@H]2c3cc(C(=O)N4CCCC4)n(Cc4cc(C)n(C)n4)c3C[C@H]2CN1C(=O)c1ccccc1`, the composite z-score was 0.481 in test [1]; 3.85 in test [5]; 0.724 in test [7]; -0.513 in [8]; 1.04 in test [9]; 0.701 in [10]. Besides, the z-score in test [2] was -0.102 (inactive); in [3], 1.31 (inactive); in test [4], 0.202 (inactive); in test [6] it was -0.265 (inactive).

For `COc1cc(NN2C(C(O)C3CCCCC3)C=CC3C(=O)N(C)C(=O)C32)cc(OC)c1OC` (stereo not given), the composite z-score is 1.48 in [1]; 3.46 in test [5]; 0.855 in test [7]; -0.0279 in test [8]; 1.09 in [9]; 0.186 in test [10]. Moreover, the z-score is 0.137 (inactive) in [2], 0.169 (inactive) in test [3], 0.0624 (inactive) in test [4] and -0.853 (inactive) in [6].

For the molecule `COc1cc(NN2C(C(O)c3ccccc3)C=CC3C(=O)N(C)C(=O)C32)cc(OC)c1OC` (stereo not given), the composite z-score was 1.53 in [1]; 2.98 in [5]; 0.12 in [7]; 0.27 in test [8]; 0.832 in test [9]; -0.0581 in test [10]. Also, the z-score in test [2] is 0.679 (inactive); in test [3], 0.529 (inactive); in [4] it was 0.328 (inactive); in test [6], -0.852 (inactive).

Take `C=C(C)C1CCC(C(O)C2C=CC3C(=O)N(C)C(=O)C3N2Nc2cc(OC)c(OC)c(OC)c2)CC1` (stereo not given): the composite z-score turned out to be 1.51 in test [1]; 3.28 in test [5]; 0.0361 in test [7]; 0.205 in [8]; 1.02 in [9]; 0.0763 in test [10]. In addition, the z-score was 0.367 (inactive) in test [2], 0.458 (inactive) in test [3], 0.0769 (inactive) in test [4] and -1.37 (inactive) in [6].
